The values that follow come from PubChem BioAssay (NCI).

About 79,000 compounds went through this panel and 15% of them were active in at least one assay; those are over-represented in the sample as a whole. Unmarked numbers belong to inactive results. Active and inactive are the calls of the source. No stated cut-off is given here; in the data, active means growth inhibition above about 70%; inactive means the rest. Where a SMILES comes first, the peptide text is derived from it. The star is where a group is joined. OSu = O=C1CCC(=O)N1O*; OBn = c1ccc(CO*)cc1; Bn = c1ccc(C*)cc1

Test [1] is described as follows: NCI Yeast Anticancer Drug Screen. Data for the rad50 strain (AID 155).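 Further: 0% = growth of vehicle-only cultures of the same strain.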 The settings on record: S. cerevisiae rad50 strain growth inhibition, hits give high values. An outline of the steps:
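Relative growth inhibition (compound vs vehicle) was measured in yeast with a defined repair-gene alteration.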

Test [2] is described as follows: NCI Yeast Anticancer Drug Screen. Data for the mec2-1 strain (AID 157). The settings on record: S. cerevisiae mec2-1 strain, hits give high values. An outline of the steps: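 Each compound was tested on mec2-1 yeast, a strain altered in DNA damage repair or cell cycle control. Growth inhibition is reported relative to vehicle.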
The nature of test [3]: NCI Yeast Anticancer Drug Screen. Data for the sgs1 mgt1 strain (AID 161).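 Further: 0% = growth of cultures given vehicle only.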 The settings on record: S. cerevisiae sgs1 mgt1 strain, hits give high values. The essentials: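 Genetically altered yeast, compound exposure, growth inhibition relative to vehicle.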
Test [4] can be described thus: NCI Yeast Anticancer Drug Screen. Data for the cln2 rad14 strain (AID 165).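 Further: 0% = growth equal to vehicle treated cultures.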 The settings on record: S. cerevisiae cln2 rad14 strain, hits give high values. The essentials:
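Test compounds were added to cln2 rad14 yeast cultures; inhibition of growth was then determined by comparison with vehicle treatment.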

The nature of test [5]: NCI Yeast Anticancer Drug Screen. Data for the bub3 strain (AID 167). The settings on record: S. cerevisiae bub3 mutant strain, hits give high values. The essentials: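 Screening used yeast with an engineered genetic alteration affecting cell cycle control. Compound-exposed cultures were compared with vehicle cultures, and reduced growth was taken as inhibition.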
Test [6] can be described thus: NCI Yeast Anticancer Drug Screen. Data for the mlh1 rad18 strain (AID 175). The settings on record: S. cerevisiae mlh1 rad18 strain growth inhibition, hits give high values. An outline of the steps:
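Inhibition values reflect reduced growth of mutant yeast versus vehicle-treated controls following compound exposure; the mutations affect DNA damage repair.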

The mark [7] stands for this setting: at 5.0 µM (retest, dose inferred, filed as 0.5).
Where [8] appears, read: at 50.0 µM (retest, dose inferred, filed as 5.0).

As for `CC(=O)NC1=C(Sc2ccc([N+](=O)[O-])cc2)C(=O)c2ccccc2C1=O`, the growth inhibition was 96% (active) in test [1] (setting [7]); 98% (active) in test [1] (setting [8]); 61.4% in test [1] (at 50.0 µM); 98% (active) in test [2] (setting [7]); 96% (active) in test [2] (setting [8]); 11.1% in test [2] (at 50.0 µM). Besides, the growth inhibition is 98% (active) in test [3] (setting [7]); 99% (active) in test [3] (setting [8]); 21.9% in test [3] (at 50.0 µM); 46% in test [4] (setting [7]); 13% in test [4] (setting [8]); -18.1% in test [4] (at 50.0 µM). The growth inhibition is 75% (active) in test [5] (setting [7]); 5% in test [5] (setting [8]); 62% in test [5] (at 50.0 µM); 98% (active) in test [6] (setting [7]); 99% (active) in test [6] (setting [8]); 51.5% in test [6] (at 50.0 µM).
For the compound `CC(C)CC(NC(=O)C(N)CCC(=O)OCc1ccccc1)C(=O)NC(COCc1ccccc1)C(=O)NC(Cc1ccccc1)C(=O)ON1C(=O)CCC1=O` (configuration not stated) (H-E(OBn)LS(Bn)F-OSu; configuration not given here), the growth inhibition was 54% in test [1] (setting [7]); 66% in test [1] (setting [8]); 81.7% (active) in test [1] (at 50.0 µM); 48% in test [2] (setting [7]); 74% (active) in test [2] (setting [8]); 84.6% (active) in test [2] (at 50.0 µM). Moreover, the growth inhibition is 48% in test [3] (setting [7]); 81% (active) in test [3] (setting [8]); 83.1% (active) in test [3] (at 50.0 µM); 41% in test [4] (setting [7]); 71% (active) in test [4] (setting [8]); 86.7% (active) in test [4] (at 50.0 µM). Also, the growth inhibition was 42% in test [5] (setting [7]); 81% (active) in test [5] (setting [8]); 80.8% (active) in test [5] (at 50.0 µM); 60% in test [6] (setting [7]); 79% (active) in test [6] (setting [8]); 79% (active) in test [6] (at 50.0 µM).
As to `CCOC(=O)c1cc(Cc2ccccc2)c(=O)n(C)c1-c1ccccc1`, the growth inhibition in test [1] (setting [7]) was 4%; in test [1] (setting [8]), 75% (active); in test [1] (at 50.0 µM) it was 72% (active); in test [2] (setting [7]) it was -3%; in test [2] (setting [8]), 83% (active); in test [2] (at 50.0 µM), 3.1%. Besides, the growth inhibition was 0% in test [3] (setting [7]); 85% (active) in test [3] (setting [8]); 93% (active) in test [3] (at 50.0 µM); 7% in test [4] (setting [7]); 46% in test [4] (setting [8]); -5.4% in test [4] (at 50.0 µM). Moreover, the growth inhibition in test [5] (setting [7]) was 5%; in test [5] (setting [8]), 84% (active); in test [5] (at 50.0 µM), 85.3% (active); in test [6] (setting [7]) it was 2%; in test [6] (setting [8]), 86% (active); in test [6] (at 50.0 µM) it was 50.1%.
As for `COc1ccc2c(c1)N=C(N)n1c(nc3ccccc31)S2`, the growth inhibition in test [1] (setting [7]) was -1%; in test [1] (setting [8]), 51%; in test [1] (at 50.0 µM), 60.6%; in test [2] (setting [7]) it was -6%; in test [2] (setting [8]) it was 42%; in test [2] (at 50.0 µM), 54.6%. Besides, the growth inhibition in test [3] (setting [7]) is -10%; in test [3] (setting [8]) it was 83% (active); in test [3] (at 50.0 µM), 74.3% (active); in test [4] (setting [7]), -33%; in test [4] (setting [8]) it was 34%; in test [4] (at 50.0 µM), 36.1%. The growth inhibition in test [5] (setting [7]) is -37%; in test [5] (setting [8]), 36%; in test [5] (at 50.0 µM), 69.7%; in test [6] (setting [7]), -14%; in test [6] (setting [8]) it was 57%; in test [6] (at 50.0 µM), 56.8%.
`CNc1ccc([N+](=O)[O-])cc1`: the growth inhibition in test [1] (setting [7]) is -4%; in test [1] (setting [8]), 13%; in test [1] (at 50.0 µM), 43%; in test [2] (setting [7]), 1%; in test [2] (setting [8]), 9%; in test [2] (at 50.0 µM), 12.8%. Moreover, the growth inhibition in test [3] (setting [7]) was -1%; in test [3] (setting [8]), 11%; in test [3] (at 50.0 µM) it was -5.2%; in test [4] (setting [7]), 2%; in test [4] (setting [8]) it was 1%; in test [4] (at 50.0 µM), 22.9%. Also, the growth inhibition was -1% in test [5] (setting [7]); 14% in test [5] (setting [8]); 31.1% in test [5] (at 50.0 µM); 0% in test [6] (setting [7]); 19% in test [6] (setting [8]); 10.3% in test [6] (at 50.0 µM).
`COc1ccc(Cc2nc3ccccc3s2)cc1OC`: the growth inhibition in test [1] (setting [7]) is 42%; in test [1] (setting [8]), 98% (active); in test [1] (at 50.0 µM), 90.3% (active); in test [2] (setting [7]), 39%; in test [2] (setting [8]), 99% (active); in test [2] (at 50.0 µM) it was 92.8% (active). In addition, the growth inhibition in test [3] (setting [7]) is 61%; in test [3] (setting [8]), 99% (active); in test [3] (at 50.0 µM) it was 93.7% (active); in test [4] (setting [7]) it was 42%; in test [4] (setting [8]), 97% (active); in test [4] (at 50.0 µM), 91.9% (active). The growth inhibition in test [5] (setting [7]) is 51%; in test [5] (setting [8]) it was 99% (active); in test [5] (at 50.0 µM), 92.6% (active); in test [6] (setting [7]) it was 73% (active); in test [6] (setting [8]) it was 99% (active); in test [6] (at 50.0 µM), 91.8% (active).
With `Cc1cc(O)c(C)c(C)c1N=Nc1ccccc1`, the growth inhibition was -157% in test [1] (setting [7]); -58% in test [1] (setting [8]); 56.4% in test [1] (at 50.0 µM); -52% in test [2] (setting [7]); -51% in test [2] (setting [8]); 6.3% in test [2] (at 50.0 µM). Also, the growth inhibition in test [3] (setting [7]) is -68%; in test [3] (setting [8]), -38%; in test [3] (at 50.0 µM), 58.5%; in test [4] (setting [7]), -63%; in test [4] (setting [8]) it was -81%; in test [4] (at 50.0 µM), 16.8%. The growth inhibition in test [5] (setting [7]) is -70%; in test [5] (setting [8]) it was -47%; in test [5] (at 50.0 µM), 63.8%; in test [6] (setting [7]), -124%; in test [6] (setting [8]), -119%; in test [6] (at 50.0 µM), 87.5% (active).
`O=C1C=CC(=O)c2nc3ccccc3nc21`: the growth inhibition was 5% in test [1] (setting [7]); 98% (active) in test [1] (setting [8]); 85.3% (active) in test [1] (at 50.0 µM); 2% in test [2] (setting [7]); 99% (active) in test [2] (setting [8]); 83.2% (active) in test [2] (at 50.0 µM). Besides, the growth inhibition in test [3] (setting [7]) is 1%; in test [3] (setting [8]) it was 98% (active); in test [3] (at 50.0 µM), 50.6%; in test [4] (setting [7]) it was -1%; in test [4] (setting [8]) it was 99% (active); in test [4] (at 50.0 µM) it was -16.7%. Moreover, the growth inhibition in test [5] (setting [7]) was -1%; in test [5] (setting [8]), 98% (active); in test [5] (at 50.0 µM) it was 90.1% (active); in test [6] (setting [7]) it was 16%; in test [6] (setting [8]), 97% (active); in test [6] (at 50.0 µM), 91% (active).
Turning to `O=C1C(Br)=C(C2CCCCC2)C(=O)c2ccccc21`, the growth inhibition in test [1] (setting [7]) is 54%; in test [1] (setting [8]), 99% (active); in test [1] (at 50.0 µM) it was 101% (active); in test [2] (setting [7]), 59%; in test [2] (setting [8]), 100% (active); in test [2] (at 50.0 µM), 99.7% (active). In addition, the growth inhibition is 78% (active) in test [3] (setting [7]); 99% (active) in test [3] (setting [8]); 99.6% (active) in test [3] (at 50.0 µM); 20% in test [4] (setting [7]); 99% (active) in test [4] (setting [8]); 100% (active) in test [4] (at 50.0 µM). Also, the growth inhibition in test [5] (setting [7]) is 24%; in test [5] (setting [8]), 100% (active); in test [5] (at 50.0 µM), 99.5% (active); in test [6] (setting [7]), 83% (active); in test [6] (setting [8]), 99% (active); in test [6] (at 50.0 µM) it was 99.2% (active).
